Where “and” joins values, the source holds several entries; their conditions need not be identical. Equal entries are not always repeated. The campaign covered roughly 5,500 compounds. About 2,000 (36%) were called active. Another 18% or so got no clear call; they are omitted. Cut-off read from the data, not from the text of the source: active = normalized growth mostly below about 0.91 (no sharp cut-off); inconclusive = no clear call, values can overlap the other calls; inactive = mostly above about 0.92. The list shows a part of the results.
Experiment: chemical genetic growth profiling, strain panel (AID 1159580);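 note: tested at 20 µM; growth read once vehicle control cultures reached saturation at 30 °C; 1 = growth at the plate median or of vehicle wells; lower values mean less growth of the strain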
Conditions: S. cerevisiae deletion strains, growth OD

Measured: normalized growth

O=C1NC(=O)C(=O)C(=O)N1
inactive: locus YAL013W, strain DEP1, hits give low values 1.01 | locus YAL021C, strain ccr4, hits give low values 1 | locus YAL026C, strain drs2, hits give low values 0.991 | locus YAL030W, strain snc1, hits give low values 0.989 | locus YBL061C, strain skt5, hits give low values 0.984 | locus YBR009C, strain hhf1, hits give low values 0.997 | locus YBR021W, strain FUR4, hits give low values 1.03 | locus YBR023C, strain chs3, hits give low values 0.997 | locus YBR171W, strain sec66, hits give low values 0.979 | locus YBR229C, strain ROT2, hits give low values 1.01 | locus YBR231C, strain swc5, hits give low values 0.986 | locus YBR279W, strain paf1, hits give low values 0.993 | locus YCL011C, strain gbp2, hits give low values 0.996 | locus YCL016C, strain dcc1, hits give low values 0.995 | locus YCL029C, strain bik1, hits give low values 0.984 | locus YCL061C, strain MRC1, hits give low values 0.988 | locus YCL069W, strain vba3, hits give low values 0.989 | locus YCR088W, strain abp1, hits give low values 0.984 | locus YDL005C, strain med2, hits give low values 0.984 | locus YDL035C, strain GPR1, hits give low values 1.03 | locus YDL040C, strain nat1, hits give low values 0.988 | locus YDL074C, strain BRE1, hits give low values 1.04 | locus YDL101C, strain DUN1, hits give low values 1.02 | locus YDL134C, strain PPH21, hits give low values 1.02 | locus YDL185W, strain tfp1, hits give low values 1 | locus YDL192W, strain arf1, hits give low values 0.998 | locus YDR001C, strain nth1, hits give low values 0.981 | locus YDR069C, strain doa4, hits give low values 0.998 | locus YDR101C, strain arx1, hits give low values 0.995 | locus YDR137W, strain rgp1, hits give low values 0.999 | locus YDR150W, strain NUM1, hits give low values 1.02 | locus YDR159W, strain sac3, hits give low values 0.986 | locus YDR162C, strain NBP2, hits give low values 1.02 | locus YDR195W, strain ref2 0.962 | locus YDR297W, strain sur2, hits give low values 0.999 | locus YDR318W, strain mcm21, hits give low values 0.993 | locus YDR334W, strain swr1, hits give low values 0.99 | locus YDR335W, strain msn5, hits give low values 0.995 | locus YDR388W, hits give low values 0.98 | locus YDR392W, strain spt3, hits give low values 0.979 | locus YDR502C, strain sam2, hits give low values 1.01 | locus YEL003W, strain gim4, hits give low values 0.989 | locus YEL037C, strain rad23, hits give low values 0.996 | locus YEL061C, strain CIN8 (second series), hits give low values 0.983 | locus YEL061C, strain CIN8, hits give low values 1.01 | locus YER015W, strain faa2, hits give low values 0.992 | locus YER016W, strain bim1, hits give low values 0.99 | locus YER110C, hits give low values 0.988 | locus YER111C, strain swi4, hits give low values 0.986 | locus YER155C, strain BEM2 (second series), hits give low values 0.98 | locus YER155C, strain BEM2, hits give low values 1.01 | locus YER167W, strain BCK2, hits give low values 1.03 | locus YFR010W, strain ubp6, hits give low values 0.974 | locus YGL078C, strain dbp3, hits give low values 0.985 | locus YGL086W, strain mad1, hits give low values 1.01 | locus YGL167C, strain pmr1, hits give low values 0.987 | locus YGL173C, strain kem1, hits give low values 0.969 | locus YGL227W, strain vid30, hits give low values 0.975 | locus YGL240W, strain doc1, hits give low values 0.99 | locus YGL248W, strain PDE1, hits give low values 1.02 | locus YGL253W, strain hxk2, hits give low values 0.993 | locus YGR078C, strain PAC10, hits give low values 1.02 | locus YGR135W, strain pre9, hits give low values 1 | locus YGR229C, strain SMI1, hits give low values 1.03 | locus YGR252W, strain gcn5, hits give low values 1.03 | locus YHR013C, strain ard1, hits give low values 0.991 | locus YHR027C, strain rpn1, hits give low values 0.984 | locus YHR030C, strain SLT2, hits give low values 1.01 and 0.971 | locus YHR079C, strain IRE1 (second series), hits give low values 0.991 | locus YHR079C, strain IRE1, hits give low values 0.971 | locus YHR094C, strain hxt1, hits give low values 0.994 | locus YHR129C, strain ARP1, hits give low values 1.01 | locus YHR142W, strain chs7, hits give low values 0.988 | locus YHR200W, strain rpn10, hits give low values 0.993 | locus YIL066C, strain RNR3, hits give low values 1.03 | locus YIL073C, strain SPO22, hits give low values 0.994 | locus YIL125W, strain kgd1, hits give low values 1 | locus YIR030C, strain dcg1, hits give low values 0.992 | locus YJL092W, strain hpr5, hits give low values 0.991 | locus YJL095W, strain BCK1 (second series), hits give low values 1 | locus YJL095W, strain BCK1, hits give low values 1.01 and 0.96 | locus YJL115W, strain asf1, hits give low values 0.978 | locus YJL129C, strain trk1, hits give low values 1 | locus YJL134W, strain LCB3, hits give low values 1.01 | locus YJL154C, strain vps35, hits give low values 0.985 | locus YJL164C, strain tpk1, hits give low values 1.01 | locus YJL166W, strain qcr8, hits give low values 1 | locus YJL168C, strain set2, hits give low values 0.988 | locus YJL187C, strain SWE1 (second series), hits give low values 1.01 | locus YJL187C, strain SWE1, hits give low values 0.989 | locus YJR043C, strain POL32, hits give low values 1 | locus YJR066W, strain TOR1, hits give low values 0.974
